Here are results for twelve molecules from PubChem BioAssay (EPA / NIEHS).

Inconclusive results are not listed. The source made the active and inactive calls. Rule for the calls: active = hit-call score of the fitted dose curve at least 0.9, where 1 is the maximum; inconclusive = response in the unintended direction; inactive = score below 0.9.

human Thyroid Receptor Alpha (TRa), THRA (gene 7067), sequence (P10827 whole entry, looked up): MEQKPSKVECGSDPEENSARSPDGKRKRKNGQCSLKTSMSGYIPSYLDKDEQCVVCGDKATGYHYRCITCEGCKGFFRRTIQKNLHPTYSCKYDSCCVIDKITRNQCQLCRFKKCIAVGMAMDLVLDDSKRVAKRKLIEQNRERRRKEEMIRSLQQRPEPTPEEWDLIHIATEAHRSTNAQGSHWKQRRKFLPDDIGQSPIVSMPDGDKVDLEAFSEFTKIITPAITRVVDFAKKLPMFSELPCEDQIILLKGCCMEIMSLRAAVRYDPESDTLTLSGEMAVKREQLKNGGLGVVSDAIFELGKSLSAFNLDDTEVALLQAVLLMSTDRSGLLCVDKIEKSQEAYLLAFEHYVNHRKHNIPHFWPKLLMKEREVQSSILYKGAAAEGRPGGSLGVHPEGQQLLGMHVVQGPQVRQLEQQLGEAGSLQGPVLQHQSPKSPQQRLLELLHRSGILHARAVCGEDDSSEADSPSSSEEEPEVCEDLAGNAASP

In the experiment the target is human Thyroid Receptor Alpha (TRa), THRA (gene 7067) (UniProt P10827). The experiment can be described thus: NVS_NR_hTRa_Antagonist: NovaScreen (NVS) Nuclear Receptor Binding Assay for human Thyroid Receptor Alpha Antagonism (TRa) (AID 2283362). As to the method:
NVS_NR_hTRa_Antagonist is a biochemical, single-readout assay that uses extracted gene-proteins in a cell-free assay. Measurements were taken 1 hour after chemical dosing in a 384-well plate.NVS_NR_hTRa_Antagonist is one of one assay component(s) measured or calculated from the NVS_NR_hTRa_Antagonist assay. It is designed to make measurements of enzyme-linked immunosorbent assay, a form of binding reporter, as detected with chemiluminescence signals by AlphaLISA immunoassay technology.Data from the assay component NVS_NR_hTRa_Antagonist was analyzed into 1 assay endpoint. This assay endpoint, NVS_NR_hTRa_Antagonist, was analyzed in the positive analysis fitting direction relative to DMSO as the negative control and baseline of activity. Using a type of binding reporter, loss-of-signal activity can be used to understand changes in the binding as they relate to the gene THRA. Furthermore, this assay endpoint can be referred to as a primary readout, because the performed assay has only produced 1 assay endpoint. To generalize the intended target to other relatable targets, this assay endpoint is annotated to the nuclear receptor intended target family, where the subfamily is non-steroidal.
Binding assays used specific radioligands (tritiated, iodinated) with non-radioactive competitive displacement ligands in agonist or antagonist protocols (as indicated) and various reference compounds and inhibitors to titrate specific binding to receptors and transporters. Most enzyme assays (CYPs, kinases, phosphatases, proteases, HDACs) used recombinant protein and specific substrates (fluorescence mostly, some colorimetric and radioactive) and inhibitors, followed by a biochemical separation of substrate and product. All assays for the biochemical HTS were initially run in duplicate at a single concentration (10 uM for CYP450 assays and 25 uM for all others). […] Each assay was run with positive and negative controls, and concurrent controls on every plate. The follow-up (secondary) screen tested active chemical-pairs in concentration series, as well as a few additional assays not tested in the primary screen, some selected negative inactives, and several cases re-run in the concentration series for confirmatory purposes.
For `O=C(Nc1ccc2c(O)c(N=Nc3ccc(N=Nc4ccc(S(=O)(=O)O)cc4)cc3)c(S(=O)(=O)O)cc2c1)c1ccccc1`, the concentration at half-maximal activity (AC50) (commonly the concentration at which the activity in the assay is half-maximal) is 9.08 µM (active).

For `Cc1ccc(S(=O)(=O)Oc2ccc(N=Nc3ccc(-c4ccc(N=Nc5c(O)ccc6cc(S(=O)(=O)O)cc(S(=O)(=O)O)c56)c(C)c4)cc3C)cc2)cc1`, the AC50 is 3.09 µM (active). On to `OC[C@H]1O[C@@H]2O[C@H]3[C@H](O)[C@@H](O)[C@@H](O[C@H]4[C@H](O)[C@@H](O)[C@@H](O[C@H]5[C@H](O)[C@@H](O)[C@@H](O[C@H]6[C@H](O)[C@@H](O)[C@@H](O[C@H]7[C@H](O)[C@@H](O)[C@@H](O[C@H]8[C@H](O)[C@@H](O)[C@@H](O[C@H]9[C@H](O)[C@@H](O)[C@@H](O[C@H]1[C@H](O)[C@H]2O)O[C@@H]9CO)O[C@@H]8CO)O[C@@H]7CO)O[C@@H]6CO)O[C@@H]5CO)O[C@@H]4CO)O[C@@H]3CO`, for which the call was inactive. Same read-out and setting: in the case of `Nc1ccc(N)c2c1C(=O)c1ccccc1C2=O` it was “inactive”; in that of `Oc1ccc2cc(SSc3ccc4cc(O)ccc4c3)ccc2c1`, “inactive”. Turning to `Nc1ccc2cc(S(=O)(=O)O)cc(O)c2c1N=Nc1ccccc1C(F)(F)F`, the AC50 is 20 µM (active). For the molecule `[O-]n1ccccc1=S.[O-]n1ccccc1=S.[Zn+2]`, the AC50 was 1.1 µM (active).

Consider `CC1(C)C(=O)N(Cl)C(=O)N1Br`, for which the molecule was classed as inactive. With `Cc1cc(S(=O)(=O)O)ccc1N=Nc1c(O)ccc2ccccc12`, the half-maximal activity concentration (AC50) is 17.6 µM (active).

For the molecule `COc1ccccc1N=Nc1c(S(=O)(=O)O)cc2cc(S(=O)(=O)O)cc(NC(C)=O)c2c1O`, the concentration at half-maximal activity (AC50) is 8.29 µM (active). For the molecule `CC(CN=Cc1ccccc1O)N=Cc1ccccc1O` (configuration not stated), the outcome was inactive.

For `CCOc1ccc(N=Nc2ccc(C=Cc3ccc(N=Nc4ccc(OCC)cc4)cc3S(=O)(=O)O)c(S(=O)(=O)O)c2)cc1`, the concentration at half-maximal activity (AC50) was 14.1 µM (active).
